Assay outcomes deposited in PubChem BioAssay by National Center for Advancing Translational Sciences (NCATS).
A selection: hits, their analogues and other compounds. The true share with any hit is near 2.4%.
D2 ag-1: Beta-Arrestin HTS for Positive Allosteric Modulators of the Human D2 Dopamine Receptor: Agonists | D(2) dopamine receptor (Homo sapiens), P14416 | DiscoveRx PathHunter D2 beta-arrestin, luminescence, 90 min; 100% = 57 uM dopamine signal | activation, % (concentration not given with the values) | 0.084% of 360,000 active | AID 624465, 2012; in the data active means activation above about 40%; inconclusive means between about 15% and that limit
Target sequence (P14416 whole entry, looked up): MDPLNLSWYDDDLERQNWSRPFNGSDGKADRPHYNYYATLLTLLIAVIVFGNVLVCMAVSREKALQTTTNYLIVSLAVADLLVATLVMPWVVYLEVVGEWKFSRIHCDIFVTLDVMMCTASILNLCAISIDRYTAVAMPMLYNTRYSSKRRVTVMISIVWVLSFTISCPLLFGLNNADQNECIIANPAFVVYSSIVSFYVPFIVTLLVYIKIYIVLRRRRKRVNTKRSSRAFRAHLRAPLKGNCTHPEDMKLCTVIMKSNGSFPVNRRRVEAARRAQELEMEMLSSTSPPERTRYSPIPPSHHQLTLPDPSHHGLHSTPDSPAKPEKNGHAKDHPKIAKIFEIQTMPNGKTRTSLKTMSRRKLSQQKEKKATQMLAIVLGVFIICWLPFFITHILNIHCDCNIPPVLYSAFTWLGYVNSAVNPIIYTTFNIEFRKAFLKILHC
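Agonist mode: compounds alone added to overnight-plated D2 PathHunter cells for 90 min at 37 C, with 57 uM final dopamine (EC100) defining full response. Beta-arrestin recruitment detected by chemiluminescent reagent, read after 1 h at ambient temperature.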
D2 ag-2: HTS Assay for Allosteric Agonists of the Human D2 Dopamine Receptor: Primary Screen for Agonists; 0.53% of 340,000 active; HEK293 T-REx D2 cells, calcium flux agonist mode; activation, % at 2 µM; D(2) dopamine receptor (Homo sapiens), P14416; AID 485358, 2010;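 active means activation over 3 SD above normal in the single-dose calcium agonist read, cut at about 30% in these data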; further: 0% is about no effect
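Tetracycline-induced HEK293 T-REx cells with force-coupled D2 receptor, plated overnight at 30 C, loaded with no-wash calcium dye. After a 10 s baseline, compound was pin-added and calcium flux read kinetically for 180 s; calcium rises flagged agonists.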
D2 PAM-1: Beta-Arrestin HTS for Positive Allosteric Modulators of the Human D2 Dopamine Receptor: Potentiators | DiscoveRx D2 beta-arrestin cells, luminescence, 90 min; 100% = 57 uM dopamine signal | 0.23% of 360,000 active | potentiation, % (test concentration not listed) | D(2) dopamine receptor (Homo sapiens), P14416; in the data active means potentiation above about 50%; inconclusive means mostly about 30% to 49%
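PathHunter D2 cells, attached overnight at 37 deg C, received compound in DMSO plus dopamine at EC20 (50 nM final) for 90 min at 37 deg C. Beta-arrestin recruitment was read as luminescence after 1 h with detection reagent at ambient temperature.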
D2 antagonist: HTS Assay for Allosteric Antagonists of the Human D2 Dopamine Receptor: Primary Screen for Antagonists. D(2) dopamine receptor (Homo sapiens), P14416. HEK293 TREx D2 cells, calcium flux, dopamine EC80. inhibition, % at 10 µM. 2% of 340,000 active; in the data active means inhibition above about 30%; inactive means below that, where a call was filed; further: 0% is about no effect
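Calcium mobilization kinetics were recorded at 1 s intervals in tetracycline-induced HEK293 T-REx D2 cells, first for 180 s after compound addition and then 180 s after EC80 dopamine.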
D2 PAM-2: HTS Assay for Positive Allosteric Modulators of the Human D2 Dopamine Receptor: Primary Screen for Potentiators. AID 485347, 2010. HEK293 T-REx D2, calcium flux, EC20 dopamine potentiation. potentiation, % at 10 µM. 0.34% of 340,000 active;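 active means potentiation over 3 SD above the plate norm, cut at about 30% in these data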; further: 0% is about no effect
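Calcium flux readout, no-wash dye, 1 read/s. Inducible HEK293 Trex D2 line, overnight 30 C. Compound alone 180 s (agonist flags), then EC20 dopamine, another 180 s to score potentiation.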
D3 ag: qHTS of D3 Dopamine Receptor Agonist: D3 Dopamine Receptor B-arrestin Agonist Confirmatory Assay. shares compounds with D2 ag-2. DiscoveRx D3 beta-arrestin cells, luminescence, 90 min. Potency, µM (doses to about 76.9 µM), without a hit: at the top dose activation, usual class: activators. 4% of 2,300 active;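 further: potency means the concentration at half of the fitted maximal effect; 100% = dopamine control response; nearly all actives have a fitted effect of over 70% in size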
D2 ag-3: qHTS of D3 Dopamine Receptor Agonist: D2 Dopamine Receptor B-arrestin Agonist Counterscreen. AID 720507, 2013. shares compounds with D2 ag-2. Potency, µM (highest dose often 76.9 µM), for inactives: at the highest dose activation, most hits filed as activators. DiscoveRx PathHunter D2 beta-arrestin, luminescence, 90 min; response scale: percent relative to full dopamine signal. 5.9% of 2,300 active; further: potency means the concentration at half of the fitted maximal effect; % of control where 0% means no effect; nearly all actives have a fitted effect of over 70% in size
Numbers without * were called inactive. Unless noted, the call rests on the fitted dose curve; in most records, active means well fitted activation curve with a large enough effect; inconclusive means small, poorly fitted or top-dose-only effect; inactive means flat fitted curve, though single readings scatter.

`O=C(COC(=O)CCc1c[nH]c2ccccc12)NCc1ccc2c(c1)OCO2` gave D2 ag-1 -4.7, D2 ag-2 73.6*, D2 PAM-1 -1.4, D2 antagonist -3.9, D2 PAM-2 -20.8, D3 ag -5.8% and D2 ag-3 1.0%.
`COc1ccc([N+](=O)[O-])cc1NC(=O)CCN1CCN(c2ccccc2)CC1` gave D2 ag-1 47.3*, D2 PAM-1 6.1, D3 ag inconclusive and D2 ag-3 inconclusive.
`CN1C(=O)N(CC(=O)N2CCN(c3ncccn3)CC2)C(=O)C12CCCCC2` gave D2 ag-1 -4.2, D2 ag-2 -0.3, D2 PAM-1 -31.9, D2 antagonist 11.8 and D2 PAM-2 -15.2.
For C=CCn1c(SC(C)C(=O)c2c(N)n(C)c(=O)n(C)c2=O)nnc1-c1ccoc1C (stereo unspecified) the results were D2 ag-1 5.2, D2 ag-2 32.4*, D2 PAM-1 6.3, D2 antagonist -6.7, D2 PAM-2 -8.3, D3 ag -27.0% and D2 ag-3 4.6%.
`Cc1ccc(C(=O)N2CCN(C34CC5CC(CC(C5)C3)C4)CC2)o1` gave D2 ag-1 0.3, D2 PAM-1 -13.3, D3 ag -2.3% and D2 ag-3 0.6%.
CSCCC(NC(=O)c1ccccc1)C(=O)NCCCSc1ccccc1 (stereo unspecified) was read as D2 ag-1 -2.4, D2 ag-2 -0.1, D2 PAM-1 -4.2, D2 antagonist -14.5, D2 PAM-2 17.3, D3 ag -3.6% and D2 ag-3 -5.8%.
Screening O=c1nc2ccccc2c2n1CC(CN1CCN(c3ccccc3F)CC1)N2 (stereo unspecified) returned D2 ag-1 2.1, D2 ag-2 28.9, D2 PAM-1 -20.6, D2 antagonist 16.1, D2 PAM-2 -14.2, D3 ag -3.1% and D2 ag-3 8.5%.
For CC(=O)N1CCN(C(=O)CCc2nc3ccccc3c(=O)[nH]2)CC1 the results were D2 ag-1 -2.7 and D2 PAM-1 -9.3.
`CC(=O)Nc1ccc(NC(=O)COC(=O)c2ccccc2SCC(=O)N2CCCC2)cc1` gave D2 ag-1 -0.6, D2 ag-2 0.5, D2 PAM-1 0.1, D2 antagonist 14.3 and D2 PAM-2 -3.4.
For c1ccc(CNCC2COc3ccccc3O2)cc1 (stereo unspecified) the results were D2 ag-1 0.9, D2 ag-2 64.4*, D2 PAM-1 -26.6, D2 antagonist 61.9*, D2 PAM-2 -25.3, D3 ag 16.9% and D2 ag-3 10.7%.
Screening CC1CCN(S(=O)(=O)c2cc(C(=O)NCc3ccc(F)cc3)n(C)c2)CC1 returned D2 ag-2 -1.6 and D2 PAM-2 4.4.
For O=C(C[n+]1ccccc1)N/N=C/c1cc(Br)ccc1F the results were D2 ag-1 -4.7, D2 ag-2 0.4, D2 PAM-1 -32.6, D2 antagonist -6.8 and D2 PAM-2 -19.0.
For Cc1cc2ncn(/N=C/c3cccnc3)c2cc1C the results were D2 ag-1 -2.0, D2 ag-2 -0.1, D2 PAM-1 -23.4, D2 antagonist -2.5 and D2 PAM-2 0.3.
`CCCCS(=O)CC(CS(=O)CCCC)OC(=O)c1ccccc1` (stereo unspecified) gave D2 ag-1 -2.9, D2 ag-2 0.2, D2 PAM-1 -9.4, D2 antagonist -0.3 and D2 PAM-2 -5.6.
Screening COc1ccc(NC(=O)c2ccc(S(=O)(=O)N3CCCCCC3)cc2)c(OC)c1 returned D2 ag-1 2.3, D2 ag-2 -1.2, D2 PAM-1 -3.3, D2 antagonist -8.0 and D2 PAM-2 5.7.
`COc1ccc(-c2cc(C)no2)cc1S(=O)(=O)NCCCN1CCN(c2ccccc2)CC1` gave D2 ag-1 7.4, D2 ag-2 78.1*, D2 PAM-1 -6.2, D2 antagonist 80.1*, D2 PAM-2 -31.0, D3 ag 23.5% and D2 ag-3 inconclusive.
For CC(=O)N1CCN(CC(=O)Nc2sccc2C#N)CC1 the results were D2 ag-1 -3.1, D2 ag-2 0.2, D2 PAM-1 -0.4, D2 antagonist 8.2 and D2 PAM-2 14.0.
Cc1ccc(NC(=O)C2CCN(S(=O)(=O)c3c(C)noc3C)CC2)c(C)c1 was read as D2 ag-2 -1.1 and D2 PAM-2 -0.6.
Screening CCN1C(=O)C2(c3ccccc31)c1c(oc3ccccc3c1=O)C(=O)N2CCOC (stereo unspecified) returned D2 ag-2 0.0 and D2 PAM-2 -2.9.
For CCN(CCCNC(=O)c1cc2cc3cc(C)ccc3nc2s1)c1cccc(C)c1 the results were D2 ag-2 -0.4 and D2 PAM-2 0.9.
For CC(Nc1oc(-c2ccco2)nc1C#N)c1ccccc1 (stereo unspecified) the results were D2 ag-1 -0.9, D2 ag-2 -1.6, D2 PAM-1 -21.6, D2 antagonist -6.8 and D2 PAM-2 -1.1.
Screening O=C(CSc1ncnc2scc(-c3ccc(F)cc3)c12)c1ccc2c(c1)OCCO2 returned D2 ag-1 1.0, D2 ag-2 49.9*, D2 PAM-1 -20.4, D2 antagonist 5.5, D2 PAM-2 0.9, D3 ag 7.5% and D2 ag-3 1.7%.
For Cc1ccc(-n2c(=O)c3c(c4cc(C)ccc4n3C)n(CC(=O)Nc3ccc(F)cc3)c2=O)cc1 the results were D2 ag-2 -1.2 and D2 PAM-2 14.4.
`O=C(NC1CCCCC1)c1cc(Nc2cccc(C(F)(F)F)c2)nc2ccccc12` gave D2 ag-2 -0.6 and D2 PAM-2 22.6.
